The whole screen tested about 5,500 compounds, of which about 2,000 (36%) were called active. Another 18% or so got no clear call; they are omitted. No stated cut-off is given here; in the data, active means normalized growth mostly below about 0.91 (no sharp cut-off); inconclusive means no clear call, values can overlap the other calls; inactive means mostly above about 0.92. Some of the results follow.
Experiment: chemical genetic growth profiling, strain panel (AID 1159580);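 further: tested at 20 µM; growth read once vehicle control cultures reached saturation at 30 °C; 1 = growth at the plate median or of vehicle wells; lower values mean less growth of the strain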
Settings: growth OD

Measured: normalized growth

S=P(N1CC1)(N1CC1)N1CC1
inactive: S. cerevisiae deletion strains, locus YKL009W, strain mrt4, active compounds read low 0.99 | S. cerevisiae deletion strains, locus YKL068W, active compounds read low 1.01 | S. cerevisiae deletion strains, locus YKL085W, strain MDH1 (second series), active compounds read low 0.997 | S. cerevisiae deletion strains, locus YKL085W, strain MDH1, active compounds read low 0.997 | S. cerevisiae deletion strains, locus YKL160W, strain elf1, active compounds read low 1.01 | S. cerevisiae deletion strains, locus YKL190W, strain CNB1, active compounds read low 1 | S. cerevisiae deletion strains, locus YKR001C, strain vps1, active compounds read low 0.994 | S. cerevisiae deletion strains, locus YKR026C, strain gcn3, active compounds read low 0.976 | S. cerevisiae deletion strains, locus YKR091W, strain srl3, active compounds read low 1 | S. cerevisiae deletion strains, locus YLL001W, strain dnm1, active compounds read low 1 | S. cerevisiae deletion strains, locus YLL026W, active compounds read low 1 | S. cerevisiae deletion strains, locus YLL041C, strain sdh2, active compounds read low 1.01 | S. cerevisiae deletion strains, locus YLR027C, strain aat2, active compounds read low 1.01 | S. cerevisiae deletion strains, locus YLR039C, strain RIC1, active compounds read low 1.03 | S. cerevisiae deletion strains, locus YLR058C, strain SHM2, active compounds read low 1.01 | S. cerevisiae deletion strains, locus YLR102C, strain apc9, active compounds read low 1.01 | S. cerevisiae deletion strains, locus YLR113W, strain HOG1, active compounds read low 0.995 | S. cerevisiae deletion strains, locus YLR221C, strain rsa3, active compounds read low 0.996 | S. cerevisiae deletion strains, locus YLR258W, strain gsy2, active compounds read low 1.01 | S. cerevisiae deletion strains, locus YLR262C, strain YPT6 (second series), active compounds read low 1.02 | S. cerevisiae deletion strains, locus YLR262C, strain YPT6, active compounds read low 1.02 | S. cerevisiae deletion strains, locus YLR268W, strain sec22, active compounds read low 0.989 | S. cerevisiae deletion strains, locus YLR320W, strain mms22, active compounds read low 0.994 | S. cerevisiae deletion strains, locus YLR330W, strain CHS5, active compounds read low 1.01 | S. cerevisiae deletion strains, locus YLR342W, strain FKS1 (second series), active compounds read low 1.03 | S. cerevisiae deletion strains, locus YLR342W, strain FKS1, active compounds read low 1.01 | S. cerevisiae deletion strains, locus YLR357W, strain rsc2, active compounds read low 1.03 | S. cerevisiae deletion strains, locus YLR370C, strain arc18, active compounds read low 1.01 | S. cerevisiae deletion strains, locus YLR371W, strain rom2, active compounds read low 1.01 | S. cerevisiae deletion strains, locus YLR384C, strain iki3, active compounds read low 0.994 | S. cerevisiae deletion strains, locus YLR418C, strain cdc73, active compounds read low 0.977 | S. cerevisiae deletion strains, locus YML016C, strain PPZ1, active compounds read low 1 | S. cerevisiae deletion strains, locus YML032C, strain rad52, active compounds read low 1 | S. cerevisiae deletion strains, locus YML120C, strain ndi1, active compounds read low 1.01 | S. cerevisiae deletion strains, locus YML124C, strain tub3, active compounds read low 1 | S. cerevisiae deletion strains, locus YMR058W, strain fet3, active compounds read low 1.02 | S. cerevisiae deletion strains, locus YMR078C, strain ctf18, active compounds read low 1 | S. cerevisiae deletion strains, locus YMR125W, strain sto1, active compounds read low 1 | S. cerevisiae deletion strains, locus YMR129W, active compounds read low 1.01 | S. cerevisiae deletion strains, locus YMR205C, strain PFK2, active compounds read low 1.01 | S. cerevisiae deletion strains, locus YMR223W, strain ubp8, active compounds read low 1 | S. cerevisiae deletion strains, locus YMR231W, strain pep5, active compounds read low 0.993 | S. cerevisiae deletion strains, locus YMR263W, strain SAP30, active compounds read low 1.02 | S. cerevisiae deletion strains, locus YMR307W, strain GAS1, active compounds read low 1.04 | S. cerevisiae deletion strains, locus YNL067W, strain RPL9B, active compounds read low 1.01 | S. cerevisiae deletion strains, locus YNL071W, strain lat1, active compounds read low 1.02 | S. cerevisiae deletion strains, locus YNL128W, strain TEP1, active compounds read low 1.01 | S. cerevisiae deletion strains, locus YNL153C, strain GIM3, active compounds read low 0.997 | S. cerevisiae deletion strains, locus YNL183C, strain NPR1, active compounds read low 0.932 | S. cerevisiae deletion strains, locus YNL209W, strain ssb2, active compounds read low 1.02 | S. cerevisiae deletion strains, locus YNL233W, strain BNI4, active compounds read low 0.998 | S. cerevisiae deletion strains, locus YNL248C, strain rpa49, active compounds read low 0.999 | S. cerevisiae deletion strains, locus YNL250W, strain rad50, active compounds read low 0.995 | S. cerevisiae deletion strains, locus YNL271C, strain bni1, active compounds read low 1.01 | S. cerevisiae deletion strains, locus YNL298W, strain CLA4, active compounds read low 1.02 | S. cerevisiae deletion strains, locus YNL307C, strain MCK1, active compounds read low 1.01 | S. cerevisiae deletion strains, locus YNL322C, strain KRE1 (second series), active compounds read low 1.01 | S. cerevisiae deletion strains, locus YNL322C, strain KRE1, active compounds read low 1.01 | S. cerevisiae deletion strains, locus YNR049C, strain mso1, active compounds read low 1.01 | S. cerevisiae deletion strains, locus YNR052C, strain pop2, active compounds read low 1 | S. cerevisiae deletion strains, locus YOL006C, strain TOP1, active compounds read low 1.04 | S. cerevisiae deletion strains, locus YOL012C, strain htz1 0.982 | S. cerevisiae deletion strains, locus YOL147C, strain pex11, active compounds read low 1.04 | S. cerevisiae deletion strains, locus YOR001W, strain rrp6, active compounds read low 1.01 | S. cerevisiae deletion strains, locus YOR061W, strain CKA2, active compounds read low 1.01 | S. cerevisiae deletion strains, locus YOR069W, strain VPS5, active compounds read low 0.992 | S. cerevisiae deletion strains, locus YOR070C, strain gyp1, active compounds read low 1.01 | S. cerevisiae deletion strains, locus YOR080W, strain dia2, active compounds read low 1 | S. cerevisiae deletion strains, locus YOR083W, strain WHI5, active compounds read low 0.997 | S. cerevisiae deletion strains, locus YOR106W, strain vam3, active compounds read low 0.997 | S. cerevisiae deletion strains, locus YOR136W, strain idh2, active compounds read low 1 | S. cerevisiae deletion strains, locus YOR144C, strain elg1, active compounds read low 1.01 | S. cerevisiae deletion strains, locus YOR184W, strain ser1, active compounds read low 1.01 | S. cerevisiae deletion strains, locus YOR231W, strain MKK1, active compounds read low 1 | S. cerevisiae deletion strains, locus YOR265W, strain rbl2, active compounds read low 1.01 | S. cerevisiae deletion strains, locus YOR270C, strain vph1, active compounds read low 1.01 | S. cerevisiae deletion strains, locus YOR290C, strain snf2, active compounds read low 1.01 | S. cerevisiae deletion strains, locus YOR316C, strain cot1, active compounds read low 1 | S. cerevisiae deletion strains, locus YPL051W, strain arl3, active compounds read low 1.01 | S. cerevisiae deletion strains, locus YPL055C, strain LGE1, active compounds read low 0.989 | S. cerevisiae deletion strains, locus YPL078C, strain atp4, active compounds read low 1.01 | S. cerevisiae deletion strains, locus YPL106C, strain sse1, active compounds read low 1.02 | S. cerevisiae deletion strains, locus YPL240C, strain hsp82, active compounds read low 0.996 | S. cerevisiae deletion strains, locus YPL241C, strain CIN2, active compounds read low 0.991 | S. cerevisiae deletion strains, locus YPL256C, strain CLN2, active compounds read low 0.991 | S. cerevisiae deletion strains, locus YPR119W, strain clb2, active compounds read low 1.01 | S. cerevisiae deletion strains, locus YPR141C, strain kar3, active compounds read low 0.996 | S. cerevisiae deletion strains, locus YPR163C, strain tif3, active compounds read low 1 | S. cerevisiae deletion strains, locus YPR167C, strain met16, active compounds read low 0.992 | S. cerevisiae deletion strains, strain wtn01, active compounds read low 0.983 | S. cerevisiae strains, strain wild type, active compounds read low 1.01
